Values joined by “and” are separate entries in the source; they are usually repeats but may differ in a detail not shown here. Identical values can stand only once. Hit rate of the full screen: of about 420,000 compounds, about 50,000 (12%) were called active. Not shown: some 26% with an inconclusive outcome. Calls come from the whole dose curve; as a rule, active = well fitted inhibition curve with a large enough effect; inconclusive = small, poorly fitted or top-dose-only effect; inactive = flat fitted curve, though single readings scatter. The sample as a whole holds a higher share of actives than the screen did. More than one record can exist for a structure, and the calls need not agree.
assay: qHTS for Inhibitors of human tyrosyl-DNA phosphodiesterase 1 (TDP1): qHTS in cells in presence of CPT; details: chicken DT40 Tdp1-/-;hTDP1 cells + 20 nM CPT, ATP luminescence, 48 h; series mostly up to 46.2 µM; activity change, negative = growth inhibition: at the top concentration; note: nearly all actives have a fitted effect of over 55% in size
How it was run: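 Chicken DT40 Tdp1-/- cells stably complemented with human TDP1 were seeded at 400 cells/well in medium containing 20 nM camptothecin, exposed to pin-transferred compounds, and grown at 37 °C for at least 48 hr. Viability was read as ATP luminescence.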
% is set by controls: 0 for no effect and ±100 for the full control effect; potency is the fitted concentration of half-maximal effect.

Structure (SMILES)	activity change, negative = growth inhibition	Potency
CC(=O)N(CN1C(=O)C2C3C=CC(C3)C2C1=O)c1cccc(Cl)c1 (centres undefined)	-1.76% (inactive)	–
CC(C)=C1SC(N2CCN(c3cccc(C)c3)CC2)=NC1=O	–	20.6 µM (active)
CCN(CC)S(=O)(=O)c1ccc2[nH]cc(C(=O)NCCc3ccccc3)c(=O)c2c1	–	14.6 µM (active) and 23.1 µM (active)
COC(C/C=C/C(=O)[C@@H](C)OCc1ccccc1)OC	–	18.4 µM (active)
O=C(NCCc1ccc(C(F)(F)F)cc1)c1ccc2c(c1)OCO2	-5.4% (inactive)	–
COc1cc(/C=N/N=C(\N)c2nonc2N)cc(OC)c1OC	-16.6% (inactive)	–
CCc1ccc(C(=O)COC(=O)c2ccco2)cc1	-1.65% (inactive)	–
O=C(COc1ccc(/C=N/NS(=O)(=O)c2ccccc2)cc1)NCCc1ccccc1	-22.2% (inactive)	–
COc1ccc(CN(Cc2ccc(OC)cc2)C(=O)c2cccs2)cc1	-25.3% (inactive)	–
COc1ccc(NC(=O)CSc2nnc(-c3ccccc3F)n2C2CC2)cc1S(N)(=O)=O	2.75% (inactive)	–
Cc1onc(-c2ccccc2)c1C(=O)N1CCN(S(=O)(=O)c2ccccc2C(F)(F)F)CC1	-3.88% (inactive)	–
COc1ccc(CCn2c3c(c(=O)[nH]c2=S)CN(C(C)C)CN3)cc1OC	-13% (inactive)	–
CCCc1cc(C(=O)Nc2ccc(C(=O)OC)cc2)cs1	-16.7% (inactive)	–
S=C(Nc1ccc2c(c1)OCO2)N1CCCC1	-4.45% (inactive)	–
CCn1c2ccccc2c2cc(NC(=O)CNC)ccc21	1.65% (inactive)	–
Cc1noc(C)c1NC(=O)Nc1cccc2c1O[C@H](CN(C)S(=O)(=O)c1c(C)noc1C)[C@@H](C)CN([C@H](C)CO)C2=O	13.3% (inactive)	–
Cc1ccc2c(=O)cc(C(=O)Nc3sc4c(c3C(=O)NCc3cccnc3)CCCC4)oc2c1	3% (inactive)	–
c1ccc(-n2nnnc2-c2cccnc2)cc1	-7.87% (inactive)	–
NNc1nnc(NN)c2ccccc12	-1.76% (inactive)	–
COc1ccccc1-n1cnc2cc(C(=O)NCC3CCCO3)ccc21 (centres undefined)	-18% (inactive)	–
O=C(CCNS(=O)(=O)c1ccccc1C(F)(F)F)Nc1ccncc1	–	inactive
NS(=O)(=O)c1ccc(NC(=O)COc2ccc(S(=O)(=O)NC3CCCCC3)cc2)cc1	-27.9% (inactive)	–
CC1=CC(C)(C)NC(=S)N1NC(=O)c1ccccc1Cl	7.93% (inactive)	–
CCOC(=O)c1ccccc1NC(=O)CSc1nc2c(sc(=S)n2CC)c(=O)[nH]1	-25.9% (inactive)	–
CCOc1ccc(N(C)S(=O)(=O)c2cc(-c3cnc(C)o3)ccc2OC)cc1	–	25.9 µM (active)
CS(=O)(=O)NC(=O)CCC/C=C\C[C@H]1C(=O)C[C@@H](O)[C@@H]1/C=C/[C@H](O)COc1ccccc1	-5.58% (inactive)	–

Structure (SMILES)	activity change, negative = growth inhibition	Potency
Cc1ccc(Cl)cc1NC(=O)C1CCCN(c2cnccn2)C1 (centres undefined)	-25.9% (inactive)	–
Cn1nccc1/C=N\NC(=O)c1ccc(Cl)cc1	-7.55% (inactive)	–
COc1ccccc1CNC(=O)COn1nnc2ccc(S(=O)(=O)N3CCOCC3)cc21	-23.6% (inactive)	–
COC(=O)c1ccc(C)c(NC(=O)Cn2c(C)csc2=O)c1	-8.88% (inactive)	–
CC(C)CN(C(=O)CN1CCN(S(=O)(=O)c2ccccc2)CC1)c1c(N)n(CC(C)C)c(=O)[nH]c1=O	3.61% (inactive)	–
C=CS(=O)c1sc(Cl)c(N2CCOCC2)c1[N+](=O)[O-] (centres undefined)	–	0.731 µM (active)
CCOC(=O)c1ccc(N2C(=O)CC(Sc3nc(O)c(CC)c(=O)[nH]3)C2=O)cc1 (centres undefined)	1.86% (inactive)	–
O=C(C1=C[C@H](c2coc3ccccc3c2=O)C[C@H](OCc2ccc(CO)cc2)O1)N1CCOCC1	-21.8% (inactive)	–
O=C(Cn1c2[n+](c3ccc(C(F)(F)F)cc31)CCCCC2)Nc1c(F)cccc1F	0.326% (inactive)	–
CC(C)OC(=O)CN1C(=O)C(=O)c2ccccc21	–	13 µM (active)
Nc1[nH]c(C(=O)c2ccccc2)c(-c2ccc(Br)cc2)c1C(=O)NC1CC1	-9.96% (inactive)	–
Cc1ccc(-c2noc(CC(c3ccccc3)c3ccccc3)n2)cc1	-27.7% (inactive)	–
Brc1cc(Br)c(Oc2cc(Br)c(Br)cc2Br)cc1Br	1.97% (inactive)	–
CCc1ccnc(NS(=O)(=O)c2ccc3c(c2)OCCO3)c1	0.676% (inactive)	–
COc1cccc(CNC(=O)C2CCN(S(=O)(=O)c3ccc4c(ccn4C)c3)CC2)c1	-15.4% (inactive)	–
O=C(CNS(=O)(=O)c1ccc(Br)s1)N1CCN(C(=O)c2ccco2)CC1	-4.9% (inactive)	–
COc1ccc(C(=O)CSc2nnc(-c3ccco3)o2)cc1	-1.34% (inactive)	–
Cc1noc(C)c1NC(=O)N(C)C[C@@H]1Oc2cc(Br)ccc2S(=O)(=O)N([C@@H](C)CO)C[C@H]1C	-16.2% (inactive)	–
Cc1cccc2c1N(CCOc1ccccc1)C(=O)C2=O	–	2.06 µM (active)
Cc1nn(CC(=O)Nc2ccc(F)cc2)c(=O)c2ccccc12	0.617% (inactive)	–
CN(C)/N=C/c1cn(-c2ccccc2)nc1-c1cccnc1	-32.9% (inactive)	–
O=C1C(=O)N(CCCO)C(c2ccccc2)/C1=C(\O)c1ccc(Br)cc1 (centres undefined)	-18.7% (inactive)	–
O=C(CCn1c(SCC(=O)c2ccccc2)nc2ccccc2c1=O)NCc1ccc(F)cc1	-4.07% (inactive)	–
O=C(COC(=O)c1ccccc1NC(=O)c1ccco1)Nc1ccc2c(c1)OC(F)(F)O2	-10.2% (inactive)	–
COc1cccc(CNC(=O)C(NS(=O)(=O)c2ccc3nc(C)sc3c2)C(C)C)c1 (centres undefined)	1.78% (inactive)	–
O=c1c(-c2cccc(Cl)c2)c[nH]n1-c1ccccc1	7.4% (inactive)	–

Structure (SMILES)	activity change, negative = growth inhibition	Potency
CC(C)c1nc2ccc(C(=O)O)cc2[nH]1	20.3% (inactive)	–
Cc1ccc(S(=O)(=O)Nc2nc(C)cc(N/N=C/c3ccc(O)cc3)n2)cc1	-0.757% (inactive)	–
CC(CNC(=O)c1ccc(N)cc1)NC(=O)c1ccc(N)cc1 (centres undefined)	-14.5% (inactive)	–
Cc1cc(C)cc(NC(=O)CSc2nc3nccnc3c(=O)n2CCc2c[nH]c3ccccc23)c1	–	14.6 µM (active)
C=CC[C@H](CC(=O)N(CCO)Cc1ccccc1)C(=O)N[C@@H](COC(=O)[C@@H](CC=C)Cc1ccc(F)cc1)Cc1ccccc1	–	23.1 µM (active)
CN(c1ccc(O)cc1)c1nc(-c2cccnc2)cs1	-24.2% (inactive)	–
Cc1n[nH]c(C)c1S(=O)(=O)N1CCCC(C(=O)Nc2ccc(Br)cc2)C1 (centres undefined)	-20.2% (inactive)	–
O=C(COC(=O)c1cccc(Cl)c1)NC1CCCCCCC1	-6.99% (inactive)	–
COC(=O)c1onc(-c2c(OC)cc(OC)cc2OC)c1C(=O)OC	-5.28% (inactive)	–
CCOc1ccc(C(=O)Nc2cc(Cl)ccc2-n2cncn2)cc1OC	2.16% (inactive)	–
Cc1ccc(NC(=O)c2cccc(N(C)C)c2)cc1NC(=O)c1ccc(O)cc1	–	inactive and 29.9 µM (active)
Cc1oc(-c2ccccc2F)nc1CS(=O)CC(=O)NCCN1CCCCC1C (centres undefined)	-11.7% (inactive)	–
COc1ccccc1C(=O)NCCC(=O)NCC(c1ccco1)N1CCCCC1 (centres undefined)	-7.77% (inactive)	–
COc1ccc(S(=O)(=O)n2cnc3ccccc32)c(C)c1	–	18.4 µM (active)
COc1ccc(CCNC(=O)C2CCCN(S(=O)(=O)c3ccc(OC)cc3)C2)cc1 (centres undefined)	-3.58% (inactive)	–
CC(Oc1ccccc1F)C(=O)NN (centres undefined)	-0.304% (inactive)	–
COc1ccc2c(c1)C(c1cccs1)=NNC(c1cccnc1)=N2	-2.75% (inactive)	–
O=C(Nc1ccc(Br)cn1)c1ccc([N+](=O)[O-])o1	–	2.06 µM (active)
O=C(CCn1nnnc1CN1CCOCC1)N1CCC(c2ccccc2Cl)C1 (centres undefined)	-12.6% (inactive)	–
O=C(C1CCCN(S(=O)(=O)c2cccc3nonc23)C1)N1CCN(c2ccccc2F)CC1 (centres undefined)	–	18.4 µM (active)
CCN(CC)c1ccc(NC(=O)c2ccc(=O)[nH]c2)cc1S(=O)(=O)Nc1ccc(OC)cc1	–	29.1 µM (active)
COC(=O)Cc1ccc(Oc2ncc(C(F)(F)F)cc2Cl)cc1	-15.1% (inactive)	–
O=C(Nc1cc(Cl)ccc1N1CCOCC1)c1ccc(N2CCCC2=O)cc1	-12.9% (inactive)	–
Cc1c(C(=O)NC2CCCCC2)oc2ccccc12	-18.7% (inactive)	–
O=C(Nc1ccc(S(=O)(=O)N2CCCCC2)cc1)c1cnccn1	-20% (inactive)	–
Cc1cc(C)nc(N/N=C/c2ccncc2)n1	10.1% (inactive)	–

Structure (SMILES)	activity change, negative = growth inhibition	Potency
COc1ccc(C(CNC(=O)c2cccnc2SC)N2CCOCC2)cc1 (centres undefined)	-20.3% (inactive)	–
COc1ccc(C(CNC(=O)COc2ccccc2OC)N2CCCCC2)cc1 (centres undefined)	-14.9% (inactive)	–
Cn1c(=O)c2c(nc(NCCc3ccccc3)n2Cc2ccccc2)n(C)c1=O	–	5.8 µM (active)
CCC(C)(C)n1nnnc1C(c1ccccc1OC)N1CCSCC1 (centres undefined)	-10.4% (inactive)	–
COc1ccc(Cl)cc1NC(=O)c1sc2nc3c(cc2c1N)CN(C)CC3	–	23.1 µM (active)
Cc1cc(NCc2ccco2)n2c(nc3ccccc32)c1C#N	-21.1% (inactive)	–
COc1ccc(NC(=O)CCC(=O)Nc2nnc(C3CCCCC3)s2)cc1	-3.36% (inactive)	–
Cc1nc(SCC(=O)Nc2ccc(C(=O)O)cc2)n[nH]1	9.68% (inactive)	–
CCc1nn(CC(=O)NCC(C)c2ccccc2)c(=O)c2cc3occc3n12 (centres undefined)	-15.7% (inactive)	–
COC(=O)c1ccc(N2CCOCC2)c(NC(=O)c2ccc(Br)o2)c1	0.879% (inactive)	–
COc1ccc(C(C(=O)NCc2ccccc2)n2c(=O)c(-c3ccccc3)nc3ccccc32)cc1 (centres undefined)	–	14.6 µM (active)
CC(=O)N1CC(C)c2scc(C)[n+]2-c2ccccc21 (centres undefined)	-10.7% (inactive)	–
Cc1ccc(O)c(/C=N/NC(=O)COc2ccc3c(C)cc(=O)oc3c2)c1	–	20.6 µM (active)
COC(=O)c1cccc(C(=O)N2CCCC(Nc3ccc4c(c3)OCCO4)C2)c1 (centres undefined)	-15.5% (inactive)	–
Cc1cc(-c2n[nH]c(=S)n2-c2ccc(C)c(C)c2)no1	-11.6% (inactive)	–
COc1cccc(C(NC(C)=O)c2nc(-c3cnc4ccccc4c3)cs2)c1 (centres undefined)	-3% (inactive)	–
CCOC(=O)c1cnc2c(C)cc(C)cc2c1Nc1ccc(N2CCOCC2)cc1	–	25.9 µM (active)
O=C(Cc1ccccn1)c1ccc(O)cc1O	-7.64% (inactive)	–
CCN(CC)Cc1nc2sc(C)c(C)c2c(=O)[nH]1	-3.36% (inactive)	–
COc1ccc(NS(=O)(=O)c2ccc(N3CCOCC3)c(NC(=O)/C=C/C(=O)O)c2)cc1	-24.2% (inactive)	–
C/C(=N\NC(=O)Cc1ccc(Br)cc1)c1cccnc1	-24.7% (inactive)	–
CCOC(=O)c1c(C)oc2nc(C)nc(N3CCN(c4ccc(OC)cc4)CC3)c12	–	7.31 µM (active)
CC(=O)Nc1ccc(S(=O)(=O)N2CCC(C(=O)N[C@@H](Cc3ccccc3)C(=O)O)CC2)cc1	-13.1% (inactive)	–
Cc1cc(=O)oc2cc(OCC(=O)N3CCN(c4ccc(F)cc4)CC3)c(Cl)cc12	-12% (inactive)	–
CCN(C(=O)COC(=O)CCC(=O)c1cccs1)C1CCCCC1	-12.4% (inactive)	–
Cc1ccc(CNC(=O)CCNS(=O)(=O)c2cccc3nonc23)cc1	0.319% (inactive)	–

From PubChem BioAssay AID686979 (National Center for Advancing Translational Sciences (NCATS), 2013)
